Hits are enriched below; roughly 4.2% of the tested compounds scored in any of these assays.
V-ATPase pH = regulators of yeast V-ATPase proton pumping, primary screen, pHLuorin cytosolic pH fluorescence | S. cerevisiae | response, % at 10 µM | 350,000 compounds, 0.37% hits | AID 504577, 2011; in the data active = response mostly above about 7.3%, no sharp cut-off; inactive = mostly below about 5.4%; note: actives read high
tim23-1 inh = growth inhibitors of tim23-1 mutant yeast, primary screen, luminescence, uHTS; S. cerevisiae tim23-1 growth, BacTiter-Glo luminescence, 24 h; inhibition, % at 20 µM; 330,000 compounds, 1.3% hits;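 active = growth inhibition of the mutant yeast at or above 50%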;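 note: temperature-sensitive mutant grown at 25 °C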
NALP1 yeast inh = NALP1 inflammasome inhibitors in reconstituted yeast, colorimetric, S. cerevisiae, triplicate retest | 280,000 compounds, 0.61% hits | inhibition, % at 10 µM | AID 2071, 2009 | S. cerevisiae NALP1/ASC/caspase-1 growth, X-gal OD620, 72 h; in the data active = inhibition mostly above about 24%, no sharp cut-off; inactive = mostly below about 32%
NLRP3 yeast inh = NALP3 inflammasome inhibitors in reconstituted yeast, primary screen, luminescence, uHTS; inhibition, % at 10 µM; 330,000 compounds, 0.39% hits; Yeast reconstituted NLRP3/ASC/caspase-1, beta-gal luminescence, 24 h;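 active = inhibition of 50% or more; inactive = inhibition below 50%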
TIM10 inh = growth inhibitors of isogenic TIM10 control yeast, primary screen, counter-screen for tim10-1 yeast inhibitor project, luminescence, uHTS | S. cerevisiae TIM10 strain growth, BacTiter-Glo luminescence, 24 h | inhibition, % at 10 µM | 330,000 compounds, 1.4% hits;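 active = inhibition of 40% or more at the single tested concentration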;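 note: wild-type TIM10 isogenic control strain grown at permissive 25 °C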
tim10-1 inh = growth inhibitors of tim10-1 mutant yeast, primary screen, luminescence, uHTS. S. cerevisiae tim10-1 ts strain growth, BacTiter-Glo, 24 h. inhibition, % at 20 µM. 330,000 compounds, 2.2% hits. AID 463190, 2010;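 active = inhibition of at least 40%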;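 note: mutant grown at 25 °C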
tim10-1 confirm = growth inhibitors of tim10-1 mutant yeast, confirmation, single concentration, luminescence, S. cerevisiae; shares compounds with tim10-1 inh; S. cerevisiae tim10-1 ts strain growth, BacTiter-Glo, 24 h; inhibition, % at 20 µM; 7,400 compounds, 56% hits;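 active = inhibition of yeast growth at or above a set limit in either of two repeat tests at 20 µM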;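 note: tim10-1 mutant grown at permissive 25 °C to find synthetic lethal compounds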
tim10 confirm = growth inhibitors of wild-type TIM10 yeast, confirmation, counter-screen for tim10-1 synthetic lethality project, single concentration, luminescence, S. cerevisiae. S. cerevisiae tim10 strain growth, BacTiter-Glo luminescence, 24 h. 4,600 compounds, 63% hits. shares compounds with TIM10 inh. AID 463215, 2010. inhibition, % at 10 µM;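 active = inhibition of yeast growth at or above a set limit in either of two replicates at 10 µM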; note: this counterscreen used the strain with wild-type TIM10
Large screens that a line does not name were inactive (follow-up assays come after a bar, where shown).

O=C(CSCc1ccccc1Cl)Nc1ccc2c(c1)OCCO2	TIM10 inh 48, tim10-1 inh 44 | tim10-1 confirm 36 | tim10 confirm inactive
Cc1nn(-c2ccccc2)c(Cl)c1/C=C/C(=O)c1ccccc1	TIM10 inh 46, tim10-1 inh 41 | tim10-1 confirm 48 | tim10 confirm 40
O=C(NC(=S)N(Cc1ccccc1)Cc1ccccc1)c1ccccc1F	TIM10 inh 59, tim10-1 inh 50 | tim10-1 confirm 38 | tim10 confirm 44
Cn1c(C(=O)N(Cc2ccccc2)Cc2ccccn2)cc2sccc21	none
COc1cc(C(=O)Nc2c(C(=O)N3CCOCC3)oc3ccccc23)cc(OC)c1OC	none
Cc1ccc(-c2nc3c(=O)n(C)c4ccccc4c3o2)cc1	TIM10 inh 58, tim10-1 inh 52 | tim10-1 confirm 31 | tim10 confirm 64
COc1ccccc1C(c1nnnn1CCc1ccccc1)N1CCCCCC1 (centres undefined)	TIM10 inh 43, tim10-1 inh 42 | tim10-1 confirm inactive | tim10 confirm inactive
CCCCOc1ccc(Nc2cc(Cl)ccc2C(=O)O)cn1	TIM10 inh 41, tim10-1 inh 52 | tim10-1 confirm inactive | tim10 confirm 34
NNc1nc2c(Cl)ccc(Cl)c2s1	TIM10 inh 53, tim10-1 inh 58 | tim10-1 confirm 58 | tim10 confirm inactive
O=C(NC1CCCC1)C(c1ccc(Cl)cc1)N(Cc1ccc(F)cc1)C(=O)CCl (centres undefined)	TIM10 inh 47, tim10-1 inh 49 | tim10-1 confirm 40 | tim10 confirm inactive
CN(C)CCCN(C(=O)c1cc(Cl)sc1Cl)c1nc2cc3c(cc2s1)OCO3	TIM10 inh 46, tim10-1 inh 63 | tim10-1 confirm 55 | tim10 confirm 34
Cc1ccc(CC(=O)NCC(c2ccco2)N(C)C)cc1C (centres undefined)	none
CN(C)CCCN(C(=O)c1ccc(Cl)s1)c1nc2cc3c(cc2s1)OCO3	TIM10 inh 42, tim10-1 inh 48 | tim10-1 confirm 46 | tim10 confirm inactive
O=C(Nc1nnc(C2CC2)s1)c1ccc(Cl)c(S(=O)(=O)N2CCc3ccccc3C2)c1	none
COc1ccc(-n2c(=O)c(CCC(=O)N3CCN(c4cccc(OC)c4)CC3)nc3ccccc32)cc1	none (no result: tim23-1 inh, NALP1 yeast inh, NLRP3 yeast inh, TIM10 inh, tim10-1 inh)
CCCS(=O)(=O)c1nc(S(=O)(=O)c2ccc(C)cc2)c(NCc2ccccn2)s1	none
O=C(NNC(=O)c1ccccc1F)c1cccs1	none
Cc1ccc(/C(N)=N/OC(=O)COc2ccccc2Cl)cc1	tim10-1 inh 61 (no result: NALP1 yeast inh) | tim10-1 confirm 42 | tim10 confirm 43
Cc1nc(NC(=O)/C=C/c2ccccc2)n[nH]1	TIM10 inh 61, tim10-1 inh 60 | tim10-1 confirm 59 | tim10 confirm 53
O=C(N/N=C/c1cc(Br)c(Br)s1)c1ccncc1	none
COCCCNC(=O)c1c(NC(=O)c2cccs2)sc2c1CCCC2	none
C=CCn1c(SCC(=O)Nc2c(C)n(C)n(-c3ccccc3)c2=O)nc2ccccc2c1=O	none (no result: NALP1 yeast inh)
N/C(=N\OC(=O)Cc1cccc2ccccc12)c1ccccn1	TIM10 inh 43, tim10-1 inh 60 | tim10-1 confirm 49 | tim10 confirm 38
CCN1CCN(C(=O)c2cn(CCOC)c(=O)c3c2c2ccccc2n3C)CC1	none
O=C(O)CCN1C(=O)/C(=C\c2ccncc2)SC1=S	none
Clc1ccc(CNc2nc(CN3CCOCC3)nc3scc(-c4ccccc4)c23)cc1	TIM10 inh 51, tim10-1 inh 48 | tim10-1 confirm 46 | tim10 confirm inactive
Cc1ccccc1-c1cc(-c2ccccc2O)n[nH]1	TIM10 inh 65, tim10-1 inh 45 | tim10-1 confirm inactive | tim10 confirm inactive
COC(=O)CNC(c1ccccc1)c1cc(Br)ccc1NC(=O)CCN1CCOCC1 (centres undefined)	TIM10 inh 51, tim10-1 inh 51 (no result: V-ATPase pH, NALP1 yeast inh) | tim10-1 confirm 42 | tim10 confirm 57
O=C(Nc1ccc(S(=O)(=O)Nc2cnc3ccccc3n2)cc1)c1ccc(Br)o1	none (no result: NALP1 yeast inh)
CC(=O)c1ccc(OCCOc2ccc([N+](=O)[O-])cc2)cc1	none
CCO/C=N/Nc1nc(C(F)(F)F)nc2c1cnn2Cc1ccccc1	TIM10 inh 56, tim10-1 inh 59 | tim10-1 confirm 56 | tim10 confirm 58
COc1ccccc1-c1c(C)nn2c(N3CCCCCC3)cc(C)nc12	TIM10 inh 41, tim10-1 inh 56 (no result: V-ATPase pH) | tim10-1 confirm 41 | tim10 confirm 34
CC1CN(C(=O)c2ccc(S(=O)(=O)Nc3cccc(C(F)(F)F)c3)cc2)CC(C)O1 (centres undefined)	none (no result: NALP1 yeast inh)
CC(=O)c1c(C)[nH]c(C(=O)Nc2nccs2)c1C	none
N=C(N)SCc1nc2ccccc2c(=O)n1-c1ccccc1	none
CCN(c1ccccc1)S(=O)(=O)c1ccc(C(=O)Nc2cccc(C)n2)cc1	none (no result: NALP1 yeast inh)
COc1cccc2oc(-c3ccco3)cc(=O)c12	TIM10 inh 47, tim10-1 inh 45 | tim10-1 confirm inactive | tim10 confirm 40
CC(C)OCCCNC(=O)COc1ccc2oc3c(c2c1)CCCC3	none
CCC1CCCCN1C(=O)C1CC(c2cc(Cl)c(OC)cc2OC)=NO1 (centres undefined)	none
CCOc1cccc2sc(N(CCCN(C)C)C(=O)c3ccc(S(=O)(=O)N4CCc5ccccc5C4)cc3)nc12	TIM10 inh 42, tim10-1 inh 45 | tim10-1 confirm inactive | tim10 confirm 32
CC1(C)CC(=O)C2=C(C1)Nc1ccccc1N=C2	TIM10 inh 41, tim10-1 inh 49 (no result: V-ATPase pH) | tim10-1 confirm 44 | tim10 confirm 34
O=C(CCC(=O)Nc1ccccc1Cl)N/N=C/c1ccccc1	none
CN1C[C@@H]2C[C@@H](C3=Cc4cc(Cl)ccc4OC3)N3CCC[C@@]23C1=O	none
Nc1c(C(=O)CSc2nnc(-c3ccccc3F)o2)c(=O)[nH]c(=O)n1C1CC1	none (no result: NALP1 yeast inh)
